Bioassay records deposited in PubChem by National Center for Advancing Translational Sciences (NCATS).
LASV entry inh = blocks Lassa virus binding to or entry into cells; Lassa virus pseudotype entry inhibition, cell reporter; Potency, µM (highest dose often 37.9 µM), for inactives: at the highest dose activity change, negative = inhibition, usual class: inhibitors; hit rate 1.2% among 300,000; AID 540256; calls by dose curve; tested in HEK293 cells; also: nearly all actives have a fitted effect of over 50% in size
FMDV inh = blocks foot and mouth disease virus; hit rate 1.2% among 410,000; FMDV antiviral cell-based qHTS; AID 1159524; Potency, µM (highest dose often 57.9 µM), for the others: at the highest dose activity change, negative = inhibition, hits mostly inhibitors; calls by dose curve; tested in HEK293T cells; also: read-out not given here; nearly all actives have a fitted effect of over 45% in size
MARV entry inh = blocks Marburg virus binding to or entry into cells | Marburg virus pseudotyped entry inhibition, cell reporter | Potency, µM (titrated, usually from 37.8 µM), for inactives: at the highest dose activity change, negative = inhibition, usual class: inhibitors | hit rate 1.8% among 300,000; calls by dose curve; tested in HEK293 cells
Sm TGR block = S. mansoni TGR enzyme inhibition; purified TGR, DTNB reduction, TNB absorbance 405 nm; Potency, µM (titrated, usually from 114 µM), for the others: at the top dose activity change, negative = inhibition, hits mostly inhibitors; hit rate 3% among 360,000; AID 485364; active = well fitted inhibition curve with a large enough effect; inconclusive = small, poorly fitted or top-dose-only effect; inactive = no such curve, though single readings can be large or run the other way; also: nearly all actives have a fitted effect of over 60% in size
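TGR 20 nM + NADPH 100 uM (dispensed conc.), cpd preinc 15 min RT; start with NADPH (500 uM addition) then DTNB (15 mM addition). Kinetic TNB absorbance, 405 nm filter. Four-parameter Hill fit across titration.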
VACV mCherry inh = vaccinia inhibition (mCherry reporter) | AID 720579 | hit rate 0.63% among 310,000 | Vaccinia virus mCherry reporter infection, fluorescence | Potency, µM (top dose mostly 36.5 µM), for the others: at the top dose activity change, negative = inhibition, actives largely listed as inhibitors; calls by dose curve; tested in A549 cells; also: nearly all actives have a fitted effect of over 35% in size
Vaccinia Venus = vaccinia inhibition (Venus reporter) | Vaccinia virus Venus reporter expression, fluorescence | AID 720580 | Potency, µM (titrated, usually from 36.5 µM), for the others: at the top dose activity change, negative = inhibition, usual class: inhibitors | hit rate 0.46% among 330,000; calls by dose curve; tested in A549 cells; also: nearly all actives have a fitted effect of over 30% in size
* marks the source's active call; other numbers are inactive results; ! = not active in a repeat; [ ] = dose if it differs, or a comment. Most compounds without a hit are left out; they make up all but 5.4% or so of the library. % is scaled to controls: 0 for no effect and ±100 for the full control effect; potency is read from the fitted curve at half-maximal effect.

`CCN(C(=O)c1cc(S(=O)(=O)N2CCc3ccccc32)cn1C)c1cccc(C)c1` gave LASV entry inh inconclusive, FMDV inh -5.4%, Sm TGR block 7.7%, VACV mCherry inh -14.5% and Vaccinia Venus -10.3%.
For COC(=O)/C(=C/c1ccco1)NC(=O)c1ccco1 the results were LASV entry inh -0.6%, FMDV inh -16.4%, MARV entry inh -12.7%, Sm TGR block 39.8µM*, VACV mCherry inh -17.8% and Vaccinia Venus 7.9%.
For COC(=O)c1c(N2C(=O)CC(Sc3ccccc3C(=O)O)C2=O)sc(C)c1C (centres undefined) the results were LASV entry inh -10.1%, FMDV inh -3.1%, MARV entry inh 1.1%[46.1 µM], Sm TGR block 4.47µM*, VACV mCherry inh 0.6% and Vaccinia Venus 1.1%.
Screening COCCCN1C(=O)/C(=C/c2ccc(CNS(=O)(=O)c3ccccc3)o2)C(C(=O)OC)=C1C returned LASV entry inh 12.7%[46.1 µM], FMDV inh 30.3%, MARV entry inh inconclusive, Sm TGR block 11.2µM*, VACV mCherry inh inconclusive and Vaccinia Venus -14.6%.
`CCOc1ccc(N2C(=O)CC(NCc3ccc(S(N)(=O)=O)cc3)C2=O)cc1` (centres undefined) gave FMDV inh -11.9%, Sm TGR block 3.8%, VACV mCherry inh inactive and Vaccinia Venus -13.0%.
Cc1ccc(C(=O)n2ncn(C)c2=S)cc1 was read as FMDV inh -8.6% and Sm TGR block 17.8µM*.
`CSc1ccccc1NC(=O)COC(=O)/C=C/c1ccco1` gave LASV entry inh 27.5%, FMDV inh -7.0%, MARV entry inh inconclusive, VACV mCherry inh -9.3% and Vaccinia Venus -3.9%.
Screening Cc1cc(C)cc(OCC(=O)Nc2cccc(-c3nnc(-c4ccco4)o3)c2)c1 returned LASV entry inh 50.2%[14.3 µM], FMDV inh 20µM*, MARV entry inh -12.9%, Sm TGR block 0.0%, VACV mCherry inh -11.4% and Vaccinia Venus 0.4%.
For O=C(c1ccc(CS(=O)(=O)c2ccc(Br)cc2)o1)N1CCOCC1 the results were FMDV inh -20.4%, Sm TGR block 44.7µM*, VACV mCherry inh 0.7% and Vaccinia Venus 1.6%.
Screening COc1cc2cc(C(c3nnnn3C3CCCC3)N3CCCCC3)c(=O)[nH]c2cc1OC (centres undefined) returned LASV entry inh inconclusive, FMDV inh 12.8%, MARV entry inh -9.3%, Sm TGR block -32.2%, VACV mCherry inh inactive and Vaccinia Venus -3.9%.
`N=c1c(S(=O)(=O)c2ccccc2)cc2c(=O)n3ccccc3nc2n1CCCN1CCOCC1` gave LASV entry inh -12.8%[46.1 µM], FMDV inh 8.8%, MARV entry inh inconclusive, Sm TGR block 15.8µM*, VACV mCherry inh -0.1% and Vaccinia Venus -6.0%.
COc1ccc2nc(NC(=O)c3nc(S(=O)(=O)Cc4ccc(C)cc4)ncc3Cl)sc2c1 was read as LASV entry inh inconclusive, FMDV inh -8.8%, MARV entry inh inconclusive, Sm TGR block 6.2%, VACV mCherry inh inactive and Vaccinia Venus -6.5%.
`C=CCn1nc([N+](=O)[O-])nc1Sc1cccc2cccnc12` gave LASV entry inh inconclusive, FMDV inh inconclusive, MARV entry inh inconclusive, Sm TGR block 8.5%, VACV mCherry inh 7.94µM* and Vaccinia Venus 8.91µM*.
Screening CC(=O)N(Cc1ccc2c(c1)OCO2)C1CC(=O)N(CCc2ccccc2)C1=O (centres undefined) returned LASV entry inh 7.7%, FMDV inh -6.5%, MARV entry inh -0.3%, Sm TGR block 22.4µM* and Vaccinia Venus -5.8%.
CC(C)c1c(C(=O)N(C)C2CCN(C)CC2)cnn1-c1nccc(-c2ccco2)n1 was read as FMDV inh -3.8%, VACV mCherry inh inactive and Vaccinia Venus -8.6%.
For Cc1ccc(NC(=O)CC(=O)Nc2ccc(C)c(C)c2)cc1C the results were LASV entry inh 5.8%, FMDV inh -1.6%, MARV entry inh -4.4%[46.1 µM], Sm TGR block -1.3%, VACV mCherry inh -12.2% and Vaccinia Venus -4.5%.
CC(C)(C)C(=O)Nc1ccc2nc(SCCOc3ccccc3Cl)sc2c1 was read as LASV entry inh inconclusive, FMDV inh inconclusive, MARV entry inh -23.6%[46.1 µM], Sm TGR block 6.6%, VACV mCherry inh -6.7% and Vaccinia Venus -23.0%.
CC(=O)c1cccc(OCc2cc(C(=O)N3C[C@H]4CC[C@H]3C4)no2)c1 was read as FMDV inh 16.7% and Sm TGR block 7.1%.
`O=C1[C@H]2[C@@H]3[C@@H](O)[C@H](O)CC(=NOCc4ccccc4)[C@@H]3CC[C@H]2C(=O)N1C[C@@H]1CCCO1` gave MARV entry inh 6.1%[14.2 µM].
O=S(=O)(CC(CN1CCCCC1)N1CCCCC1)c1ccc2ccccc2c1 (centres undefined) was read as LASV entry inh inconclusive, FMDV inh inconclusive, MARV entry inh 3.55µM*, Sm TGR block -15.8%, VACV mCherry inh inconclusive and Vaccinia Venus inconclusive.
For Cc1ccc(C(=O)NCCC2=CCCCC2)cc1S(=O)(=O)N1CCCCC1 the results were LASV entry inh 7.94µM*, FMDV inh -0.6%, MARV entry inh inconclusive, Sm TGR block -16.8%, VACV mCherry inh inconclusive and Vaccinia Venus -26.4%.
`COc1cccc(-n2cc(C(=O)Nc3cc(OC)c(OC)c(OC)c3)c3ccccc3c2=O)c1` gave LASV entry inh inconclusive, FMDV inh -15.9%, Sm TGR block 8.7%, VACV mCherry inh -20.2% and Vaccinia Venus -5.9%.
`COc1ccccc1-c1cc(-c2ccccc2)nc(SC(C(N)=O)c2ccccc2)c1C#N` (centres undefined) gave LASV entry inh inconclusive, FMDV inh -15.5%, MARV entry inh 14.6µM*, Sm TGR block 9.1%, VACV mCherry inh inconclusive and Vaccinia Venus inconclusive.
`COC(=O)COc1ccc2c(c1)O/C(=C\c1ccco1)C2=O` gave LASV entry inh 8.4%, FMDV inh 32.3%, MARV entry inh 15.7%, Sm TGR block 17.8µM*, VACV mCherry inh -10.6% and Vaccinia Venus 7.9%.
Screening CC1CCN(S(=O)(=O)c2ccc3c(c2)CCN3C(=O)Nc2ccccc2Br)CC1 returned LASV entry inh -15.9%[46.1 µM], FMDV inh -18.4%, MARV entry inh 4.6%[46.1 µM], Sm TGR block 15.9%, VACV mCherry inh -20.6% and Vaccinia Venus -12.0%.
For CC(C)Cn1c(N)c(C(=O)COC(=O)c2cc(C3CC3)nc3ccccc23)c(=O)n(C)c1=O the results were LASV entry inh 20.6µM*, FMDV inh 31.6µM*, MARV entry inh -36.3%, Sm TGR block -1.2%, VACV mCherry inh -23.7% and Vaccinia Venus inconclusive.
`O=[N+]([O-])/C=C/c1c(Cl)cccc1Cl` gave LASV entry inh -4.7%, FMDV inh 7.94µM*, MARV entry inh 10µM*, VACV mCherry inh -5.6% and Vaccinia Venus -17.0%.
For O=C(CCSCc1cnn(-c2ccccc2)c1-n1cccc1)NCc1ccccc1F the results were LASV entry inh -4.5%[46.1 µM], FMDV inh -5.9%, MARV entry inh 6.6%[46.1 µM], Sm TGR block -10.7%, VACV mCherry inh -1.7% and Vaccinia Venus -10.8%.
For COC(=O)C1=C(C)N(c2ccc(F)c(Cl)c2)C(=O)C1 the results were LASV entry inh inconclusive, FMDV inh -9.0%, MARV entry inh 2.6% and Sm TGR block 25.1µM*.
COCCN1C(=O)CC[C@@]23C1=NC(C(=O)OC)=C(C(=O)OC)[C@@H]2N(Cc1ccccc1)c1ccccc13 was read as MARV entry inh -8.8%[14.2 µM].
